Source: PubChem BioAssay
The list is not random: actives were taken first. Their share in the collection is about 1.6%.
KCNQ2 enhance = potentiators of rat KCNQ2 potassium channel; Potassium voltage-gated channel subfamily KQT member 2 (Rattus norvegicus), O88943; actives 0.54% (n = 310,000); B-score at 10 µM; CHO-K1 KCNQ2, FluxOR thallium flux fluorescence; hits give high values; AID 2239, 2010;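 active = fluorescence ratio B-score at least 3 SD of library B-scores, with initial fluorescence B-score within 3 of them, cut at about 5.3 in these data; same plate scores as AID 2156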;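 note: B-score of peak minus minimum over baseline fluorescence ratio after K+ and Tl+ stimulus; positive B-score means potentiation of KCNQ2 with more thallium influx and brighter signal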
KCNQ2 inh = rat KCNQ2 potassium channel inhibitors, primary screen, cell-based, CHO-K1, FluxOR thallium flux, B-score; 20 min; hits give low values; actives 1.1% (n = 310,000); B-score at 10 µM; AID 2156, 2009;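 active = fluorescence ratio B-score at most minus 3 library SDs, with starting brightness B-score within 2 library SDs, cut at about -5.5 in these data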
An asterisk follows results filed as active; i = inactive; . = not tested or not shown.

SMILES	KCNQ2 enhance	KCNQ2 inh
CC1(C)C(=S)N(Cc2ccccc2)c2ccccc21	-6.58	-6.58*
COc1ccc(S(=O)(=O)N2CCOC2CNC(=O)C(=O)NCc2ccc(F)cc2)cc1OC (centres undefined)	.	i
Cc1cc(CNC(=O)COC(=O)Cn2[nH]c(=O)c3ccccc3c2=O)cc(C)c1O	.	i
CCc1noc(C)c1C(=O)N1CCCC1	0.57	i
O=C(CSc1nnc(COc2ccc(F)cc2)o1)N1c2ccccc2CCc2ccccc21	-6.57	-6.57*
COC(=O)c1cn(NC(=O)Cc2ccc(Cl)cc2)c(=O)c2ccccc12	18.1*	i
CCN(CC)S(=O)(=O)c1ccc(OC)c(NC(=O)/C=C/c2ccco2)c1	0.02	i
Cc1cccc(N(C)S(=O)(=O)c2ccc(-c3cnc(C4CC4)o3)cc2)c1	-9.89	-9.89*
COc1ccc2nc3oc(C(=O)N4CCN(c5cccc(C(F)(F)F)c5)CC4)cc3cc2c1	.	i
COc1ccc2nc(/N=C/c3c(C)[nH]n(-c4ccc(C)cc4C)c3=O)sc2c1	20.3*	i
O=C(COc1ccccc1)NNC(=O)COc1ccc([N+](=O)[O-])cc1	1.16	i
CCc1ccc(S(=O)(=O)/N=C2\C=C(Nc3ccc(C(=O)O)cc3)C(=O)c3ccccc32)cc1	3.14	i
CC(Oc1ccc(Cl)cc1Cl)C(=O)NC(=S)N1CCc2ccccc21 (centres undefined)	9.31*	i
O=C(CC(C(=O)O)c1ccc(Cl)cc1)c1ccccc1 (centres undefined)	.	i
CCOc1ccc(-c2nc(C#N)c(N3CCOCC3)o2)cc1	1.41	i
O=C(NCCc1c[nH]c2ccccc12)/C(=C/c1cccnc1)NC(=O)c1cccs1	.	i
O=C(CNc1cccc(S(=O)(=O)N2CCCC2)c1)Nc1ccc(F)c(F)c1	0.02	i
Cc1cc(C)n(CC(=O)N2CCCC(N3CCN(c4ccc(F)cc4)CC3)C2)n1 (centres undefined)	.	i
COc1ccc(NC(=O)Cn2nc(C)c([N+](=O)[O-])c2C)cn1	0.15	i
CCOC(=O)c1c(-c2ccccc2)oc2ccc(OCC(O)CNCCN(C)C)cc12 (centres undefined)	-6.7	-6.7*
O=C(Nc1nccs1)c1ncc(Cl)c(Cl)c1Cl	.	i
O=C(COc1cc(O)c2c(=O)cc(-c3ccccc3)oc2c1)c1ccccc1	-5.86	-5.86*
Oc1ccc(C2=CSC3=NCCN23)cc1O	0.8	i
COc1ccc(-c2nc(CN3CCCC(C(=O)NC4CCCC4)C3)c(C)o2)cc1 (centres undefined)	.	i
O=C(Nc1ccc(S(=O)(=O)Nc2ncccn2)cc1)c1ccc2ncsc2c1	.	i
SMILES	KCNQ2 enhance	KCNQ2 inh
O=C(C1=C[C@@H](C2CCCCC2)C[C@@H](OCc2ccc(CO)cc2)O1)N1CCN(Cc2ccccc2)CC1	-6.5	-6.5*
Cc1ccccc1-c1nc(CN2CCCC(C(=O)NCCCN3CCOCC3)C2)c(C)o1 (centres undefined)	0.91	i
O=[N+]([O-])c1ccc2c(c1)C=C1CCCCC1(N1CCCCC1)O2 (centres undefined)	-5.74	-5.74*
O=C(CN1CCN(CC(=O)Nc2cccc(F)c2)CC1)Nc1ccc(-c2ccccc2)cc1	.	i
CCOC(=O)N1CCN(C(=O)C2CCC(=O)N(Cc3cccc(C(F)(F)F)c3)C2)CC1 (centres undefined)	.	i
COc1ccc(C2CC(c3cccs3)=Nc3ccccc3S2)cc1 (centres undefined)	-5.96	-5.96*
CCOC(=O)c1c(CN(C)C)n(-c2ccccc2)c2cc(Br)c(OC)cc12	-6.24	-6.24*
CCOc1cc(-c2cn(S(=O)(=O)c3cccc4nsnc34)nc2N)cc(OCC)c1OCC	-6.32	-6.32*
CN(C)CCOC(=O)c1ccc(COc2ccccc2Br)o1	1.31	i
CS(=O)(=O)N(CC(=O)NCc1ccccc1)Cc1ccc(Cl)cc1	.	i
NC(=O)Cn1ccc(O)c(Cc2ccc(Cl)cc2Cl)c1=O	0.4	i
CCN(CC)c1ccc(NC(=O)CSc2ccsc2[N+](=O)[O-])c(C)c1	5.47*	i
O=C(NCc1ccc(F)cc1)C1CCCN(C(=O)NCc2ccccc2)C1 (centres undefined)	.	i
O=C(COc1ccc([N+](=O)[O-])cc1)N(Cc1ccccc1)Cc1ccccc1	-5.76	-5.76*
CN(C)CCCN1c2ccccc2Sc2ccc(C(F)(F)F)cc21	.	i
COc1ccc(-c2cc(-c3cc(C)ccc3O)[nH]n2)cc1	0.62	i
CC(C)Cc1ccc(C(=O)NCCOc2ccccc2)o1	.	i
O=C(Nc1cccc(Cl)c1)N(CCN1CCOCC1)Cc1cccc(Cl)c1	-7.33	-7.33*
O=C(Nc1c(Cl)cccc1Cl)C1CCN(C(=O)c2cccs2)CC1	1.58	i
CCOC(=O)C1C(c2ccc(O)c(O)c2)NC(=S)NC1(O)C(F)(F)F (centres undefined)	0.92	i
COc1ccc(-c2cc(C(=O)Nc3ccc(C(N)=O)cc3)c3ccccc3n2)cc1OC	.	i
CC1CCN(C(=O)COC(=O)CNC(=O)C23CC4CC(CC(C4)C2)C3)CC1	0.14	i
CCOC(=O)N1CCN(Cc2cc(Cl)c3cccnc3c2O)CC1	14.8*	i
CCOc1ccccc1NC(=S)N1CCN(c2cccc(OC)c2)CC1	.	i
Cc1ccc2nc(-c3ccc(O)cc3)oc2c1	.	i
SMILES	KCNQ2 enhance	KCNQ2 inh
O=C(C1CC1)N1CCN(c2ccc([N+](=O)[O-])cc2-n2cccc2)CC1	.	i
CCCc1cc(=O)oc2cc(C)cc(OC(C)C(=O)NCc3ccncc3)c12 (centres undefined)	.	i
Cc1[nH]c(=O)[nH]c(=O)c1/C=C/C(=O)O	.	i
O=C(OCCNc1ncc(C(F)(F)F)cc1Cl)c1ccc(S(=O)(=O)N2CCOCC2)cc1	0.01	i
COc1ccc(/C=N/NC(=O)c2cccc(Br)c2)cc1COc1ccccn1	.	i
CN(C)CCN1C(=O)c2oc3ccc(Cl)cc3c(=O)c2C1c1cccc(Br)c1 (centres undefined)	-6.28	-6.28*
COc1c(CC=C(C)C)cc(C2CC(=O)c3c(O)cc(O)cc3O2)c(CC=C(C)C)c1O (centres undefined)	-5.82	-5.82*
COc1ccccc1C(=O)NC(CCSC)C(=O)OC(C)C(N)=O (centres undefined)	1.42	i
COc1ccc(NC(=O)CN(C)C(=O)c2ccccc2CCc2ccccc2)cc1	.	i
COc1ccc2nc(C)cc(Sc3nc4ccccc4s3)c2c1	.	i
CS(=O)(=O)N(CC(=O)N1CCc2ccccc2C1)Cc1ccc(Cl)cc1	-6.04	-6.04*
COc1ccc(NC(=O)c2ccc3nc(-c4ccccc4)c(-c4ccccc4)nc3c2)c(OC)c1	.	i
Cc1cccc(C)c1NC(=O)C1CCCN1S(=O)(=O)c1ccc2c(c1)n(C)c(=O)c(=O)n2C (centres undefined)	1.45	i
Oc1ccccc1C1=Nc2ccccc2N=C(c2cccs2)C1	.	i
Cc1cccc(N(C(=O)Cc2cccs2)C(C(=O)NC2CCCC2)c2ccncc2)c1 (centres undefined)	.	i
O=C(NC(=S)N(CCc1ccccc1)CCc1ccccc1)c1ccco1	16.4*	i
O=C1CCC(C(=O)N(CCO)Cc2ccccc2)CN1CC1CCCCC1 (centres undefined)	0.62	i
Cc1ccccc1Nc1nc(N)nc(CSc2ccc(F)cc2)n1	.	i
